# Measured values as given in PubChem BioAssay (NCI).
# About 79,000 compounds went through this panel and 15% of them were active in at least one assay; those are over-represented in the sample as a whole. Unmarked numbers belong to inactive results. The source made the active and inactive calls. Cut-off read from the data, not from the text of the source: active = growth inhibition above about 70%; inactive = the rest.
# Test: NCI Yeast Anticancer Drug Screen. Data for the wt1 strain (AID 149);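 note: 0% = growth of vehicle-treated wt1 cultures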
# Conditions: S. cerevisiae wt1 strain (SPY 50644) growth inhibition, active compounds read high
# Description: Growth inhibition of yeast strains with defined genetic alterations is measured as a screen for potential anti-cancer activity. Selected strains with alterations in DNA damage repair or cell cycle control were exposed to compounds and growth inhibition was measured relative to vehicle treated controls. The strain used in this assay is wt1
Structure (SMILES),growth inhibition (at 1.2 µM),growth inhibition (at 3.7 µM),growth inhibition (at 11.0 µM),growth inhibition (at 33.0 µM),growth inhibition (at 100.0 µM)
O=C1c2ccccc2C2CCC1c1ccccc12 (stereo not given),-12%,-14%,-13%,-6%,97% (active)
O=Cc1ccccc1B(O)O,-3%,-1%,66%,99% (active),99% (active)
O=c1oc(C(C(F)(F)F)C(F)(F)F)nc2ccccc12,4%,24%,20%,23%,27%
CC1=Cc2ccc(C)cc2C(=O)C1=O,-10%,8%,41%,99% (active),99% (active)
CC1(C)CC(=O)C(C(CC(c2ccccc2)c2cc3c(cc2O)OCO3)C2=C(O)CC(C)(C)CC2=O)=C(O)C1 (stereo not given),-84%,-3%,22%,75% (active),85% (active)
O=C(O)CN(CCNC(=O)OCC1c2ccccc2-c2ccccc21)CCNC(=O)OCC1c2ccccc2-c2ccccc21,-1%,-4%,2%,71% (active),94% (active)
c1cc2ccc3cc4ncccc4c4ccc(c1)c2c34,-2%,3%,9%,54%,75% (active)
CC1C=CN(N(C)C)C2=C1C(=O)c1cnccc1C2=O (stereo not given),-1%,7%,47%,83% (active),96% (active)
